Test results taken from PubChem BioAssay AID1650 (Southern Research Specialized Biocontainment Screening …, 2009).
Entries with a potency or affinity are not part of this list. Activity calls are given as the source filed them. How the calls were made is not given here.

Test: host cell cytotoxicity of antiviral hits, dose response, cytotoxicity control for West Nile virus antiviral project, secondary assay (AID 1650)
Conditions: Mammalian host cell viability, cytotoxicity counter-screen; series mostly up to 10 µM

SMILES	outcome
CCN1CCN(Cc2ccc(NC(=O)c3ccc(C)c(NC(=O)N4CCNC4=O)c3)cc2C(F)(F)F)CC1	inactive
COc1ccc(C(=O)CSc2nnc(-c3ccc(S(=O)(=O)N4CCOCC4)cc3)o2)cc1	inactive
C=CCn1cc(C(=O)NCCOC)c(=O)c2cc(S(=O)(=O)N(CC)CC)ccc21	inactive
CCN1C/C(=C/c2ccc(N3CCOCC3)cc2)C(=O)/C(=C/c2ccc(N3CCOCC3)cc2)C1	inactive
CN1CCCC1CCNc1ccc2c(=O)c3ccccc3oc2c1 (stereo not given)	inactive
O=C(Nc1ccc(Nc2ccccc2)cc1)C(Cl)Cl	inactive
CN1CCN(c2nc(Nc3ccc(F)cc3)nc(Nc3ccc(F)cc3)n2)CC1	inactive
CCc1ccc(-c2cc3c(=O)n(CC(=O)NCCCN4CCN(CC)CC4)nc(C)n3n2)cc1	inactive
COc1ccc(CCNC(=O)c2cc3c(=O)n4cccc(C)c4nc3n(CCCN3CCOCC3)c2=N)cc1	inactive
CC(C)c1cc(C(=O)OCC(=O)NC(=O)NCc2ccco2)c(O)c(C(C)C)c1	inactive
CN1CCN(c2ccc(S(=O)(=O)N3CCCCC3)cc2NC(=O)c2ccc3ccccc3c2)CC1	inactive
CCOc1ccc(NC(=NCc2ccc3c(c2)OCO3)SC2CC(=O)N(c3ccc(OCC)cc3)C2=O)cc1 (stereo not given)	inactive
C/C(N)=C(/C#N)C(=O)COC(=O)c1cc(-c2cccc(Br)c2)nc2ccccc12	inactive
CCCCc1nc2ccccc2c(N)c1CCC (tested in a mixture with another compound)	inactive
CCOC(=O)C(=Cc1ccc(F)cc1)C(=O)OCC	inactive
COc1ccc(CNCCC(c2ccc(OC(C)C)cc2)c2ccccc2OC)cc1OC (stereo not given)	inactive
CCn1nc(C)c(CN2CCc3c([nH]c4ccccc34)C2c2ccc(F)c(OC)c2)c1C (stereo not given)	inactive
CCOc1ccc(/C=C/c2nc(C#N)c(NCCCN(C)C)o2)cc1	inactive
COc1ccc(/C=C2\SC(=S)N(CCC(=O)NCCc3ccc(O)cc3)C2=O)cc1	inactive
CC(C)Cc1nc2oc3c(NCCCN4CCOCC4)ncnc3c2c2c1CCC2	inactive

SMILES	outcome
Cc1ccc(C)c(N2CCN(CCCNC(=O)Cn3cccc3C(=O)c3ccccc3)CC2)c1	inactive
CCN1CCN(c2ncc(C(=O)Nc3cc(Cl)c(OC)cc3OC)c3ccccc23)CC1	inactive
OC(COc1ccc(CNCCc2ccc(C(F)(F)F)cc2)cc1)CN1CCCCC1 (stereo not given)	inactive
CCc1ccc(NC(=O)CSc2nc3ccccc3c(=O)n2CCCC(=O)NCCCN2CCOCC2)cc1	inactive
CCOc1cc(/C=N/N=C(\N)c2nonc2N)cc(Br)c1OCc1cccc2ccccc12	inactive
Cc1ccc(Nc2nc(N)c([N+](=O)[O-])c(N3CCCC(C)C3)n2)cc1C (stereo not given)	inactive
O=C1c2ccccc2C2=Nc3ccccc3SC(c3ccc(Cl)cc3)C12 (stereo not given)	inactive
COc1c(O)ccc2c1CN1CCc3cc4c(cc3C1C2)OCO4 (stereo not given)	inactive
CC(=O)N1CCN(CC(=O)Nc2c(Cl)ccc(C)c2Cl)CC1	inactive
COC(=O)c1ccc(C(=O)Nc2cc(Cl)ccc2Cl)cc1NC(=O)c1ccccc1C	inactive
COc1ccc(C2c3c(ncn(CCN4CCOCC4)c3=N)Oc3ccc4ccccc4c32)cc1 (stereo not given)	inactive
CCCCCCc1c(C)nc(-n2[nH]c(C)c(CCO)c2=O)[nH]c1=O	inactive
C[C@H]1[C@H](C)CC[C@]2(C(=O)O)CC[C@]3(C)C(=CC[C@@H]4[C@@]5(C)C[C@@H](O)[C@H](O)C(C)(C)[C@@H]5CC[C@]43C)[C@H]12	inactive
CC(=O)OCCCNc1cc(Sc2ccc(C)cc2)c2nonc2c1[N+](=O)[O-]	inactive
C=CCn1cc(C(=O)NCCCOCC)c(=O)c2cc(S(=O)(=O)N(CC)CC)ccc21	inactive
COc1cc(CNC(C)(C)CO)cc(Br)c1OCc1ccc(Cl)cc1	inactive
O=C(CSCc1ccc(Cl)cc1)Nc1ccc2c(c1)OCCO2	inactive
Cc1cccc(OCC(O)Cn2c(=N)n(CCN3CCCCC3)c3ccccc32)c1 (stereo not given)	inactive
COc1ccc(OCc2cccc(C(=O)Nc3ccc(CN4CCCCC4)cc3)c2)cc1	inactive
Cc1cccc(CN2CCC(CNC(=O)Nc3ccc(F)c(Cl)c3)CC2)c1	inactive
